Kd data for 18 molecules are collected here from article PMC5540273 (PLoS ONE, 2017).

The term Kd denotes the concentration at which binding is half-saturated. A higher Kd goes with lower affinity.
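Also: kd values determined as follow-up on hits from a single-replicate KINOMEscan panel screen.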

The first test relates to JAK2(JH1domain-catalytic).
Take `COc1ccc(Nc2nccc(N3CCC(NC(=O)c4cc5ccccc5s4)C3)n2)cc1` (stereo not drawn) [GSK1379738]: binding was put at a Kd of 1800 nM.

As for `Cn1cncc1C(=O)NC1CCN(c2ccnc(Nc3ccc(F)cc3)n2)C1` (stereo not drawn) [GSK1379717], the Kd is 1500 nM.

On to `COc1ccc2cc(-c3nc(-c4ccccc4C(C)C)[nH]c3-c3ccncc3)ccc2c1` [SB-660566], for which the Kd was over 10000 nM.

Molecule `Nc1cccc(-c2ccc3c(N)n[nH]c3c2)n1` [GSK2192730] registered a Kd of over 10000 nM.

Another test relates to T1, JNK2.
T1 construct: gene MAPK9
`CCCCc1nn2ncccc2c1-c1ccnc(NC2CC2)n1` [GW684374] had a Kd of 1300 nM.

Molecule `Nc1nccc(-c2c(-c3ccc(F)cc3)ncn2C2CCN(Cc3ccccc3)CC2)n1` [SB-219980] returned a Kd of 43 nM.

Molecule `CNC(=O)c1ccc(C)c(-n2c(C)cc(OCc3ccc(F)cc3F)c(Br)c2=O)c1` returned a Kd of over 10000 nM.

In turn, `Fc1ccc(-c2nc3n(c2-c2ccncc2)CCS3)cc1` [GI98581] gave a Kd of 270 nM.

With `Fc1ccc(-c2nc[nH]c2-c2ccncc2)cc1` [SB-217360], the Kd amounted to 85 nM.

Molecule `Fc1ccc(-c2nn3cccc(F)c3c2-c2ccncc2)cc1` [GW475620] yielded a Kd of 230 nM.

In a further test the test system is T2, JNK3.
T2 construct: gene MAPK10
For `CCCCc1nn2ncccc2c1-c1ccnc(NC2CC2)n1` [GW684374], the Kd turned out to be 740 nM.

Regarding `Nc1nccc(-c2c(-c3ccc(F)cc3)ncn2C2CCN(Cc3ccccc3)CC2)n1` [SB-219980], the Kd stood at 31 nM. This Kd is about 24-fold lower than that of the molecule before.

Molecule `CNC(=O)c1ccc(C)c(-n2c(C)cc(OCc3ccc(F)cc3F)c(Br)c2=O)c1` returned a Kd of over 10000 nM.

Take `Fc1ccc(-c2nc3n(c2-c2ccncc2)CCS3)cc1` [GI98581]: binding was characterised by a dissociation constant (Kd) of 57 nM.

In the case of `Fc1ccc(-c2nc[nH]c2-c2ccncc2)cc1` [SB-217360], the Kd turned out to be 11 nM.

Consider `Fc1ccc(-c2nn3cccc(F)c3c2-c2ccncc2)cc1` [GW475620], for which the Kd came to 58 nM.

In a further test the test system is KIT.
Regarding `Cc1ccc(NC(=O)Nc2ccccc2)cc1-c1ccc(C(=O)Nc2ccncc2)cc1` [GSK1398471], the affinity, expressed as Kd, was 140 nM.

`COc1cccc(NC(=O)Nc2ccc(C)c(-c3ccc(C(=O)Nc4ccncc4)cc3)c2)c1` [GSK1398474]: binding was characterised by a dissociation constant (Kd) of 73 nM. Against the preceding molecule, the Kd is about 1.9-fold lower.

`CS(=O)(=O)Cc1ccc(Nc2nccc(-c3c(-c4cccc(NC(=O)C5CCCCC5)c4)nn4ncccc34)n2)cc1` [GSK350559]: the Kd came out at 110 nM.

As to `Cc1ccc(NC(=O)Nc2ccccc2F)cc1-c1ccc(C(=O)Nc2ccncc2)cc1` [GSK1398477], the affinity, expressed as Kd, was 450 nM.

In the case of `Cc1ccc(NC(=O)Nc2ccc(Cl)c(C(F)(F)F)c2)cc1-c1ccc(C(=O)Nc2ccncc2)cc1` [GSK1398470], binding was characterised by a dissociation constant (Kd) of 560 nM.

On to `Cc1cnc(N)c(/C=C/c2cncc(C(=O)NCCc3ccc(Cl)cc3Cl)c2)c1.Cl` [GSK190937], for which the affinity, expressed as Kd, was 150 nM. This Kd is about 3.7-fold lower than that of the molecule before.

As to `Cc1ccc(NC(=O)c2ccc(Cl)cc2)cc1-c1ccc(C(=O)Nc2ccncc2)cc1` [GSK1398467], binding was characterised by a dissociation constant (Kd) of 170 nM.

Molecule `Cc1ccc(NC(=O)Nc2ccc(Cl)cc2)cc1-c1ccc(C(=O)Nc2ccncc2)cc1` [GSK1398472] gave a Kd of 140 nM.
